# Assay results taken from ChEMBL document CHEMBL3433997, “St. Jude Leishmania screening dataset” (2016).
# Target: Glucose transporter (Leishmania mexicana) (UniProt O61059)
# Assay: ST_JUDE_LEISH: Cytotoxicity at 2uM final concentration against transgenic Leishmania Mexicana promastigotes LmGT2 that are glucose transport deficient and complemented with the L. Mexicana glucose transporter 2. Activity is measured by DNA content using SYBR green in vitro
# Format: functional
row,SMILES,inhibition [%]
1,C=CCOC1OC(COC(c2ccccc2)(c2ccccc2)c2ccccc2)C(OC(C)=O)C(OC(C)=O)C1NC(C)=O (centres undefined),0.34
2,CCC(CC)n1c(COC)cc2c3c(N)nc(N)nc3ccc21,37.3
3,CC(C)N1CCC(NC(=O)N2CCCN(c3ncnc4cc(-c5ccc(Cl)cc5)sc34)CC2)CC1,-3.09
4,CCN(CC)c1ccc2nc(N)nc(N)c2c1,7.56
5,CCCCCCN1CCCN(Cc2ccc(C(=O)Nc3ccc(C)c(F)c3)cc2)CC1,13.7
6,COc1cc2c(cc1OC)C(C(=O)Nc1ccc(C(F)(F)F)cc1)C(c1cccs1)N(C)C2=O (centres undefined),1.2
7,Cn1cccc1C(=O)C(=O)Nc1cccc(-c2ccc(-c3nc4cc(C(F)(F)F)ccc4[nH]3)cc2)c1,-0.4
8,Cc1cccc2nc(-c3ccc(-c4cccc(CNCc5ccc(S(C)(=O)=O)cc5)c4)s3)[nH]c12,9.52
9,CN(CCN)Cc1cccc(-c2ccc(-c3nc4cc(C(F)(F)F)ccc4[nH]3)s2)c1,8.17
10,COc1ccccc1C1CCN(C2CCC(NC(=O)c3cc4ccccc4[nH]3)CC2)CC1 (centres undefined),2.29
11,CCCCCCCN1CC[C@@H](CCCc2ccnc3ccc(OCCCCN/C(N)=N/O)cc23)[C@@H](CC)C1,2.04
12,CO/C(=C\C=C\c1cc2cc(Cl)c(Cl)cc2[nH]1)C(=O)NC1CCN(CCCc2ccccc2)CC1,2.46
13,COc1ccc(CNc2nccc3ccc(-c4ccc5nccn5c4)cc23)cc1,-1.93
14,Cc1ccc(NC(=O)c2ccc(C(=O)NC3CCN(CC4CCCCC4)CC3)cc2)cc1,1.65
15,COCCNC(=O)c1ccc(OC2CCN(CC(C)=Cc3ccccc3)CC2)c(Cl)c1,1.03
16,COc1cccc(NC(=O)c2ccc(NCCCN3CCC(C)CC3)c([N+](=O)[O-])c2)c1,12.8
17,Cc1csc2nc(-c3ccccn3)nc(Nc3ccncn3)c12,1.79
18,Cc1n[nH]c2ccc(-c3ccc4nccc(N5CCC(N)CC5)c4c3)cc12,-3.17
19,CS(=O)(=O)c1ccc(-c2cnc(N)c(-c3ccc(O)cc3)c2)cc1,1.48
20,COc1cccc(CN2CCC(C(=O)Nc3ccc(-c4nc5ccccc5[nH]4)cc3)CC2)c1,20.6
21,C(=N\Nc1nccc2sc(-c3ccccc3)cc12)/c1cccnc1,3.16
22,FC(F)(F)c1cccc(CNCC2CCN(Cc3ccc4c(c3)OCO4)CC2)c1,12.3
23,CCC[C@@H]([C@@H](CC1CCCCC1)C(=O)N[C@H](C(=O)Nc1nccc(N)n1)C(C)(C)C)N(O)C=O,4.24
24,OC(CNc1ccnc(Nc2cccc(OCCCN3CCOCC3)c2)n1)c1ccccc1 (centres undefined),-0.96
